Reference: PubChem BioAssay (NCATS)
Values joined by “and” are separate entries in the source; they are usually repeats but may differ in a detail not shown here. Identical values can stand only once. Inconclusive results are not listed. Where a structure was tested more than once in an assay, its records may differ in their call. Active and inactive are the calls of the source. The call rests on the fitted dose curve; in most records, active means well fitted curve in the direction sought with a large enough effect; inconclusive means small, poorly fitted or top-dose-only effect, or another doubt; inactive means no such curve, though single readings can be large; an effect the other way counts as inactive or inconclusive.

Key:
[1] = Viability qHTS for spleen associated tyrosine kinase inhibitor (SYKi) naive MV4-11 cells (AID 1963823); further: nearly all actives have a fitted effect of over 40% in size; further: potency means the concentration at half of the fitted maximal effect
Summary of the method: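 In this viability screen, compounds acted on SYK inhibitor naive MV4-11 cells for three days (72 hr, 37 C). Remaining viable cells were measured by CellTiter-Glo luminescence following a 10 min room-temperature development.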

[2] = Viability qHTS for spleen associated tyrosine kinase inhibitor (SYKi) drug resistant MV4-11 cells (AID 1963824); further: nearly all actives have a fitted effect of over 35% in size; further: potency means the concentration at half of the fitted maximal effect
Summary of the method: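 SYK inhibitor-resistant MV4-11 AML cells, 500 per well, added to predispensed compounds and incubated 72 hr at 37 C, 5% CO2. Viability measured by CellTiter-Glo luminescence after 10 min at room temperature.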

[3] = Quantitative highthroughput screen to assess conditional lethalithy of NOMO1 cells grown in RPMI1640 with untreated serum (RPMI+s) (AID 1963876); further: nearly all actives have a fitted effect of over 35% in size; further: potency means the concentration at half of the fitted maximal effect;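 on Viability: 100% = DMSO wells and 0% = empty wells without cells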
Summary of the method: (§1)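 Each medium arm—HPLM with 10% dialyzed FBS, or RPMI1640 with 5 mM glucose and 10% untreated or dialyzed FBS—was screened against an 11-point, 3-fold compound titration for 48 h at 37 °C, with CellTiter-Glo luminescence as endpoint.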

[4] = Quantitative highthroughput screen to assess conditional lethalithy of NOMO1 cells grown in RPMI1640 with dialyzed fetal bovine serum (RPMI+ds) (AID 1963877); further: nearly all actives have a fitted effect of over 30% in size; further: potency means the concentration at half of the fitted maximal effect;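 on Viability: series mostly up to about 46 µM; 100% = DMSO control wells and 0% = empty wells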
Summary of the method: as §1

[5] = Quantitative highthroughput screen to assess conditional lethalithy of NOMO1 cells grown in Human Plasma-Like Medium with dialyzed fetal bovine serum (HPLM+ds) (AID 1963878); further: nearly all actives have a fitted effect of over 35% in size; further: potency means the concentration at half of the fitted maximal effect;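 on Viability: 100% = DMSO wells and 0% = empty wells on each plate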
Summary of the method: as §1

[6] = Quantitative highthroughput screen to assess conditional lethalithy of P12 Ichikawa cells grown in Human Plasma-Like Medium with dialyzed fetal bovine serum (HPLM+ds) (AID 1963879); conditions: Potency: viability; further: nearly all actives have a fitted effect of over 35% in size; further: potency means the concentration at half of the fitted maximal effect; on Viability: series mostly up to about 46 µM
Summary of the method: as §1

[7] = Quantitative highthroughput screen to assess conditional lethalithy of P12 Ichikawa cells grown in RPMI1640 with dialyzed fetal bovine serum (RPMI+ds) (AID 1963880); conditions: Potency: P12-Ichikawa viability; further: nearly all actives have a fitted effect of over 35% in size; further: potency means the concentration at half of the fitted maximal effect;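 on Viability: 100% = DMSO wells and 0% = empty wells on each plate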
Summary of the method: as §1

[8] = Quantitative highthroughput screen to assess conditional lethalithy of P12 Ichikawa cells grown in RPMI1640 with untreated serum (RPMI+s) (AID 1963881); conditions: Potency: viability; further: nearly all actives have a fitted effect of over 35% in size; further: potency means the concentration at half of the fitted maximal effect;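 on Viability: series mostly up to about 46 µM; 100% = DMSO wells and 0% = empty wells without cells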
Summary of the method: as §1

[9] = Cellular viability qHTS for adrenocortical cancer (ACC) cell line SW-13 (AID 1963989); conditions: SW-13 ACC cells viability, CellTiter-Glo, 48 h; activity (max response): stronger effect = lower value; further: nearly all actives have a fitted effect of over 65% in size; further: potency means the concentration at half of the fitted maximal effect;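 on activity (max response): cells grown in serum-free medium with ITS supplement; on the % scale 0 is the no-effect control and ±100 the full control effect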
Summary of the method: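 IC50 and maximal-response values come from four-parameter logistic fits of titration data. SW-13 cells in serum-free medium received compounds (up to 46 uM final) for 48 h before CellTiter-Glo luminescence.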

[10] = Cellular viability qHTS for adrenocortical cancer (ACC) cell line NCI-H295R (AID 1963990); further: nearly all actives have a fitted effect of over 60% in size; further: potency means the concentration at half of the fitted maximal effect;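 on activity change, negative = viability loss: 0% = DMSO only wells and -100% = full killing with cytotoxic reference compound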
Summary of the method: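 Adrenocortical carcinoma cells, suspended at 300 000 cells/mL in serum-free DMEM plus ITS, rested overnight before pin transfer of compound. After two days' incubation, ATP-dependent luminescence was recorded and curve-fitted.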

[11] = Quantitative highthroughput screen to assess conditional lethalithy of SEM cells grown in Human Plasma-Like Medium with dialyzed fetal bovine serum (HPLM+ds) (AID 1963882); further: nearly all actives have a fitted effect of over 35% in size; further: potency means the concentration at half of the fitted maximal effect; on Viability: series mostly up to about 46 µM
Summary of the method: as §1

[12] = Quantitative highthroughput screen to assess conditional lethalithy of SEM cells grown in RPMI1640 with dialyzed fetal bovine serum (RPMI+ds) (AID 1963884); further: nearly all actives have a fitted effect of over 35% in size; further: potency means the concentration at half of the fitted maximal effect;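 on Viability: series mostly up to about 46 µM; 100% = DMSO control wells and 0% = empty wells without cells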
Summary of the method: as §1

[13] = Quantitative highthroughput screen to assess conditional lethalithy of SEM cells grown in RPMI1640 with unreated serum (RPMI+s) (AID 1963883)
Summary of the method: as §1

COc1cc2nccc(Oc3ccc(NC(=O)NC4CC4)c(Cl)c3)c2cc1C(N)=O
active: Potency [1] 0.461 µM | Potency [2] 1.03 µM | Potency [3] 26.4 µM | Potency [4] 23.5 µM | Potency [5] 18.7 µM | Potency [6] 18.7 µM | Potency [7] 20.9 µM | Potency [8] 20.9 µM
inactive: activity (max response) [9] 3.51% | Potency [10]

Nc1ncnc2c1ncn2[C@@H]1O[C@H](CO)[C@@H](O)[C@@H]1O
active: Potency [3] 9.35 µM | Potency [4] 8.33 µM | Potency [5] 5.9 µM | Potency [6] 7.43 µM | Potency [7] 14.8 µM | Potency [8] 6.62 µM
inactive: Potency [1] | Potency [2] | Potency [11] | Potency [12] | activity (max response) [9] -11.9%

Cc1c(C(=O)Nc2ccc(N3C[C@@H](C)O[C@@H](C)C3)nc2)cccc1-c1ccc(OC(F)(F)F)cc1
active: Potency [3] 5.26 µM | Potency [4] 11.8 µM | Potency [5] 3.32 µM | Potency [6] 2.35 µM | Potency [7] 4.18 µM | Potency [8] 4.18 µM | Potency [11] 2.96 µM | Potency [12] 2.35 µM | Potency [10] 10 µM
inactive and 16.6 µM (active): Potency [1]
inactive: activity (max response) [9] -4.43%
inactive and 7.42 µM (active): Potency [2]

Cc1n[nH]c(C)c1Cc1sc2c(c1C(=O)N1C[C@H](O)CO1)c(=O)n(C)c(=O)n2CC(C)C
inactive: Potency [1] | Potency [2] | Potency [3] | Potency [4] | Potency [5] | Potency [6] | Potency [7] | Potency [8] | Potency [12] | activity (max response) [9] 15%

COc1cc2nc(N3CCCN(C)CC3)nc(NC3CCN(Cc4ccccc4)CC3)c2cc1OC
active: Potency [1] 2.35 µM | Potency [2] 2.35 µM | Potency [3] 8.33 µM | Potency [4] 5.26 µM | Potency [5] 5.26 µM | Potency [6] 11.8 µM | Potency [7] 11.8 µM | Potency [8] 13.2 µM | Potency [11] 5.26 µM | Potency [9] 5.62 µM | Potency [10] 8.91 µM

O=C1CCc2ccc(OCCCCN3CCN(c4cccc(Cl)c4Cl)CC3)cc2N1
active: Potency [1] 10.5 µM | Potency [2] 9.34 µM
inactive: Potency [3] | Potency [4] | Potency [5] | Potency [6] | Potency [7] | Potency [8] | Potency [11] | Potency [13] | Potency [10]

CCCCCN(C)CCC(O)(P(=O)(O)O)P(=O)(O)O
inactive: viability (% of control) [1] 73% [at 4.97 µM] | viability, % of control [2] 78.4% [at 4.97 µM] | Potency [3] | Potency [4] | Potency [5] | Potency [6] | Potency [7] | Potency [8] | Potency [12] | activity (max response) [9] -15.6% | activity change, negative = viability loss [10] -3.37% [at 3.81 µM]

CCCCN(CCCC)CCC(O)c1cc2c(Cl)cc(Cl)cc2c2cc(C(F)(F)F)ccc12 (stereo not given)
active: Potency [1] 10.6 µM | Potency [2] 8.41 µM | Potency [8] 13.2 µM | Potency [9] 5.8 µM | Potency [10] 5.8 µM
inactive: Potency [3] | Potency [4] | Potency [5] | Potency [6] | Potency [7] | Potency [11]

CCn1c(C(=O)N(C2CC2)C2CC2)cc2c3c(ncn3C)c(Nc3cc(C)n(C)n3)nc21
active: Potency [1] 1.03 µM and 1.48 µM | Potency [2] 2.31 µM and 3.72 µM
inactive: Potency [3] | Potency [4] | Potency [5] | Potency [6] | Potency [7] | Potency [8] | activity (max response) [9] -6.84%

COc1ccc(COc2cc3oc(=O)c4cc(C(C)O)ccc4c3cc2OC)cc1 (stereo not given)
inactive: Potency [1] | Potency [3] | Potency [4] | Potency [5] | Potency [6] | Potency [7] | Potency [10]
active: Potency [2] 8.2 µM and 4.68 µM | Potency [8] 18.7 µM | Potency [11] 18.7 µM

Nc1nc(-c2nn(Cc3ccccc3F)c3ncccc23)nc(N)c1N1CCOCC1
inactive: Potency [1] | Potency [2] | Potency [3] | Potency [4] | Potency [5] | Potency [6] | Potency [7] | Potency [8] | Potency [13] | Potency [12] | activity (max response) [9] 8.84% | Potency [10]

CCCCCCCCc1ccc(CCC(N)(CO)CO)cc1
active: Potency [1] 5.17 µM | Potency [2] 4.61 µM | Potency [3] 18.7 µM | Potency [4] 23.5 µM | Potency [5] 14.8 µM | Potency [6] 23.5 µM | Potency [7] 18.7 µM | Potency [8] 18.7 µM | Potency [11] 23.5 µM | Potency [9] 17.8 µM | Potency [10] 7.08 µM

Cc1ccc(S(=O)(=O)Nc2nc3ccccc3nc2Nc2ccc3nsnc3c2)cc1
active: Potency [1] 10.3 µM | Potency [2] 8.2 µM | Potency [3] 1.15 µM | Potency [4] 1.62 µM | Potency [5] 1.02 µM | Potency [6] 5.75 µM | Potency [8] 4.07 µM | Potency [11] 7.24 µM | Potency [12] 4.07 µM
inactive: activity (max response) [9] 0.221% | Potency [10]

COc1ccc2nc3cc(Cl)ccc3c(Nc3cc(CN4CCCC4)c(O)c(CN4CCCC4)c3)c2n1
inactive: Potency [3] | Potency [4] | Potency [5] | Potency [6] | Potency [7]
active: Potency [1] 0.742 µM | Potency [2] 1.05 µM | Potency [11] 16.6 µM | Potency [9] 12.6 µM | Potency [10] 5.62 µM
